FBW7 activator: FBW7 E3 ligase activators, primary screen, biochemical, AlphaScreen, human. F-box/WD repeat-containing protein 7 (Homo sapiens), Q969H0. AlphaScreen FBW7–phospho-cyclin E peptide binding, activator screen. actives 0.13% (n = 650,000). normalized activity (activation), % at 26.1 µM; in the data active = normalized activity above about 1.9%;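 also: purified mutant Fbw7 with reduced substrate affinity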
TEAD-YAP inh: TEAD-YAP interaction inhibition, primary screen, TEAD-YAP interaction inhibitor project, luminescence, HEK-TIYL cells. inhibition, % at 9.12 µM. AID 1259422, 2018. actives 1.4% (n = 640,000). TEAD-Gal4/YAP UAS-luciferase luminescence; in the data active = inhibition above about 32%
MITF inh: MITF inhibitors, primary screen, biochemical, AlphaScreen, human; actives 0.91% (n = 650,000); Microphthalmia-associated transcription factor (Homo sapiens), O75030; inhibition, % at 2.6 µM; AlphaScreen MITF homodimerization, bead proximity signal; AID 1259374, 2018; in the data active = inhibition above about 50%
GPR151 ag: activators of human GPR151, primary screen, cell-based, PathHunter beta-arrestin, luminescence. G-protein coupled receptor 151 (Homo sapiens), Q8TDV0. PathHunter beta-arrestin GPR151 cells. activation, % at 11.2 µM. actives 1% (n = 650,000). AID 1508602, 2020; in the data active = activation above about 4.9%
GPR151 confirm: GPR151 activators, triplicate retest, confirmation, cell-based, PathHunter beta-arrestin, luminescence; 6,700 tested, under 10 active; shares compounds with GPR151 ag; activation, % at 11.2 µM; GPR151 PathHunter beta-arrestin cells, 90 min; % of EA-reagent control over plate median; AID 1508609, 2020;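 active = mean percent activation across replicates above the confirmation screen cutoff of 4.91%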
GPR119 counter: GPR119 activators in beta-arrestin cells, counter-screen for GPR151 activator project, cell-based, PathHunter beta-arrestin, luminescence, triplicate | actives 0.3% (n = 6,700) | shares compounds with GPR151 ag | activation, % at 11.2 µM | AID 1508611, 2020 | 90 min; 0 = compound-well median, 100 = enzyme-acceptor control;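 active = mean percent activation in the counterscreen above 29.09%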;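 also: counterscreen on off-target GPR119 to flag nonselective hits from the GPR151 activator screen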
Target sequence (Q8TDV5 whole entry, looked up): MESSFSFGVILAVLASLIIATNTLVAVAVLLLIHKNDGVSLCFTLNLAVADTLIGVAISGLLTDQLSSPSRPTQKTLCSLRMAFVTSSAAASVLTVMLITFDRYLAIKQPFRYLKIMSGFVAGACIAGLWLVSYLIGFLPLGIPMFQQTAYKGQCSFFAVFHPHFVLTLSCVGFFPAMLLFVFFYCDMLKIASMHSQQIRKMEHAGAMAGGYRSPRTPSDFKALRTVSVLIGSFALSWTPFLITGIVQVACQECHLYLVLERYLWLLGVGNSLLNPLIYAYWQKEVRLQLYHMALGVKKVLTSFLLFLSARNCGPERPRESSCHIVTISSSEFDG
A number is an active result; 0 = inactive; - = no result shown; ! = a repeat was not active. Hits are enriched below; roughly 3.5% of the tested compounds scored in any of these assays.

SMILES	FBW7 activator	TEAD-YAP inh	MITF inh	GPR151 ag	GPR151 confirm	GPR119 counter
COc1cc(C2C(C(=O)OCc3ccccc3)=C(C)NC3=C2C(=O)CCC3)ccc1O (configuration not stated)	0	0	0	5.5	0	0
Cc1nc(SCc2ccccc2)n[nH]1	0	0	0	0	-	-
COc1ccc(NC(=O)c2ccc(S(=O)(=O)N3CCc4ccccc4C3)cc2)c2ccccc12	0	0	0	0	-	-
O=C1c2cccc3cccc(c23)C(=O)N1CCN1CCN(CCc2ccccc2)CC1	0	0	0	0	-	-
COc1ccc(S(=O)(=O)/N=C2/NC(=O)/C(=C\c3ccco3)S2)cc1	0	0	0	7.4	0	0
CN1CCN(CCC(=O)Nc2cccc(Cl)c2)CC1	0	0	0	0	-	-
CN(C(=O)CN1C(=O)COc2c1cc(Cl)c1cccnc21)C1CCCCC1	0	0	0	0	-	-
O=C(Nc1ccccc1C(F)(F)F)NC1(C(=O)NCC2CCCO2)CCCCC1 (configuration not stated)	0	0	0	0	-	-
O=C(Cc1ccccc1)Nc1ccccc1C(=O)NCc1ccccc1	0	0	0	0	-	-
O=C(Nc1c(C(=O)c2ccc(Cl)cc2)oc2ccccc12)c1cccnc1	0	0	0	0	-	-
Cc1cc(N(CC(=O)NC2CCCCC2)S(C)(=O)=O)ccc1Br	0	0	0	8.1	0	0
O=C1/C(=C/c2ccc3c(c2)OCO3)SC(=S)N1Cc1ccco1	0	0	0	0	-	-
CCN(CC)c1nc(NCCCN2CCCC2=O)nc(NCc2nc3ccccc3[nH]2)n1	0	0	0	6.9	0	0
N#CC1=C(N)Oc2cc(O)ccc2C1C1CC=CCC1 (configuration not stated)	0	0	0	5.4	0	0
O=C(Cn1nnc(-c2ccccc2Cl)n1)Nc1ccccc1C(F)(F)F	0	0	0	0	-	-
COc1ccc(-c2oc3c(CC=C(C)C)c(O[C@@H]4O[C@H](CO)[C@@H](O)[C@H](O)[C@H]4O)cc(O)c3c(=O)c2O[C@@H]2O[C@@H](C)[C@H](O)[C@@H](O)[C@H]2O)cc1	0	0	0	6.8!	0	0
Cc1c(-c2ccccc2)oc2c(C(=O)OCC(=O)NCc3cccs3)cccc2c1=O	0	0	0	0	-	-
COC(=O)c1ccc(CNC2CCN(c3ccc(C(=O)N4CCOCC4)cc3)CC2)cc1	0	0	0	0	-	-
O=C(CCN1C(=O)S/C(=C\c2ccc(Cl)cc2)C1=O)Nc1ccc(C(=O)O)cc1	0	0	0	6.9	0	0
COc1ccc(C2CCN(C(=O)c3ccco3)C2)cc1 (configuration not stated)	0	0	0	0	-	-
CCOC(=O)c1c(NC(=S)NC(=O)N(C)C)sc(C)c1-c1cccs1	0	0	0	5.1	0	0
O=C(c1n[nH]c2c1CCC2)N1CC[C@H]2[C@H](CCC(=O)N2CC2CCCCC2)C1	0	0	0	0	-	-
c1ccc(-n2cnc3c(Nc4ccc(N5CCOCC5)cc4)nc(Nc4ccc5ncccc5c4)nc32)cc1	0	0	0	0	-	-
CCOc1ccc(NC2SC(=O)NC2=O)cc1 (configuration not stated)	0	0	0	5.0	0	0
Cc1ccc(CC(=O)O/N=C(\N)Cc2cccc3ccccc23)cc1	0	0	0	5.5	0	0
SMILES	FBW7 activator	TEAD-YAP inh	MITF inh	GPR151 ag	GPR151 confirm	GPR119 counter
Cc1ccc(S(=O)(=O)C(C)c2ccccc2[N+](=O)[O-])cc1 (configuration not stated)	0	0	0	0	-	-
COc1ccc(N2C(=O)CC(NC34CC5CC(CC(C5)C3)C4)C2=O)cc1 (configuration not stated)	0	0	0	5.5	0	0
CS(=O)(=O)N1CCN(Cc2ccccc2)CC1	0	0	0	0	-	-
Cn1cc(S(=O)(=O)Oc2ccc(F)cc2F)c(=O)n(C)c1=O	0	0	0	0	-	-
COc1ccc(COC(=O)C2=C(C)NC3=C(C(=O)CCC3)C2c2ccc(OC)c(O)c2)cc1 (configuration not stated)	0	0	0	5.0!	0	0
COc1cc(OC)c(CN2CCc3nnc(C4CCCO4)n3CC2)c(OC)c1 (configuration not stated)	0	0	0	5.3	0	0
NC(=O)c1c(NC(=O)Cn2nnc(-c3ccccc3Cl)n2)sc2c1CCCC2	0	0	0	6.4	0	0
COc1ccccc1/C=C1/N=C(c2cccc3ccccc23)OC1=O	0	0	0	0	-	-
CCCCC(C)NC(=O)C1CC(=O)N(c2ccc(OCC)cc2)C1 (configuration not stated)	0	0	0	5.5	0	0
CC(C)c1ccc(N(CC(=O)NCCSc2ccccc2)S(C)(=O)=O)cc1	0	0	0	21	0	0
CC(C)(CN1CCN(c2ccccc2)CC1)NS(=O)(=O)c1ccccc1	0	0	0	5.5	0	0
CN(C)CCCOc1nn(Cc2ccccc2)c2ccccc12	0	0	0	6.2!	0	0
CCOc1ccc(C2Nc3ccccc3-c3nnc(SCc4ccccc4F)nc3O2)cc1OC (configuration not stated)	0	0	0	5.8	0	0
Cc1cc(SCc2ccccc2Cl)nc(=O)[nH]1	0	0	0	7.6	0	0
CC(=O)OCC1OC(OC(C)(C)C)C(OC(C)=O)C(OC(C)=O)C1OC(C)=O (configuration not stated)	0	0	0	0	-	-
O=C(NCC1CCCO1)C1CCN(C(=O)N2CCOc3ccccc32)CC1 (configuration not stated)	0	0	0	9.7	0	0
COc1ccc(OCC(=O)O/N=C(\N)c2ccc(OC)c(OC)c2)cc1	0	0	0	8.2	0	0
S=C(NCCc1ccccc1)NCC(c1cccnc1)N1CCOCC1 (configuration not stated)	0	0	0	9.3	0	0
c1ccc(CNc2nc(Nc3ccncc3)nc3c2ncn3-c2ccccc2)cc1	0	0	0	6.6	0	0
CSc1nc2sccn2c(=O)c1C(=O)NC1CCC(O)CC1 (configuration not stated)	0	0	0	6.8	0	0
COc1ccc(CCNc2cc(-c3ccc(N4CCN(C)CC4)cc3)ncn2)cc1	0	0	0	6.9	0	0
Cc1sc2nc(SCC(=O)Nc3sc4c(c3C(N)=O)CCC4)[nH]c(=O)c2c1C	0	0	0	0	-	-
COCCN(CCOC)S(=O)(=O)c1ccc(C(=O)Nc2nc(-c3ccc(OC)cc3)cs2)cc1	0	0	0	0	-	-
COC(=O)c1cc(-c2ccccc2)n(CC(=O)O)c1C	0	0	0	5.5	0	0
COc1cccc(NC(=O)CCc2c(C)nc3cc(-c4ccccc4OC)nn3c2C)c1	0	0	0	8.2	0	0
Cc1ccc(-c2cc(C(=O)NN)c3ccccc3n2)cc1	0	0	0	0	-	-
Cc1cccc(NC(=O)c2cc(Cl)sc2Cl)n1	0	0	0	0	-	-
Clc1ccc(CNc2cc(-c3ccccc3)ncn2)cc1	0	0	0	0	-	-
NC(=O)c1c(NC(=O)c2cc3ccccc3oc2=O)sc2c1CCCCCC2	0	0	0	28.4	0	0
CC(=O)c1ccc(NC(=O)CSc2nc(C3CC3)nc3sc(C)c(C)c23)cc1	0	0	0	0	-	-

Assay outcomes as filed in PubChem BioAssay.
